# This is one part of a sample in which hits are shown more often than they occur.
# Shiga inhibitor = A qHTS for Small Molecule Inhibitors of Shiga Toxin; Vero cells, Shiga toxin protein synthesis inhibition reporter; 290,000 compounds, 9.2% hits; inhibition, % at 38.7 µM; in the data active = inhibition mostly above about 28%, no sharp cut-off; inactive = mostly below about 43%; also: 0% is about no effect
# Tb PYK inh = qHTS of Trypanosoma Brucei Inhibitors; pyruvate kinase (Trypanosoma brucei), Q57TT1; TbPYK enzyme, Kinase-Glo Plus ATP luminescence, 45 min; Potency, µM (series often up to 76.8 µM), for inactives: at the highest dose activity, negative = inhibition, hits mostly inhibitors; 410,000 compounds, 0.12% hits; AID 624173, 2012; also: potency is read from the fitted curve at half-maximal effect; % is scaled to controls: 0 for no effect and ±100 for the full control effect; nearly all actives have a fitted effect of over 50% in size
#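 In this concentration-response screen, enzyme-free wells defined baseline while DMSO plates tracked drift. Each reaction combined TbPYK, substrate, compound and 130 uM ADP for 45 min at room temperature. Kinase-Glo Plus luminescence gave the signal.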
# LmPK inh = qHTS Assay for Inhibitors of Leishmania Mexicana Pyruvate Kinase (LmPK) | Q27686 | purified LmPK, Kinase-Glo ATP luminescence, 1 h | Potency, µM (titrated, usually from 57.5 µM), without a hit: at the top dose activity change, negative = inhibition, most hits filed as inhibitors | 290,000 compounds, 0.37% hits; also: potency is read from the fitted curve at half-maximal effect; % is scaled to controls: 0 for no effect and ±100 for the full control effect
#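 qHTS format; LmPK 0.1 nM; substrates PEP 0.5 mM and ADP 0.1 mM. One-hour room-temperature incubation, then coupled luciferase luminescence; 0.5 nM enzyme wells mark activation.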
# RE007 growth inh = qHTS Assay for Inhibitors of the HIV-1 protein Vpr; 360,000 compounds, 0.21% hits; S. pombe RE007 Vpr strain, BacTiter-Glo ATP luminescence, 24 h; Potency, µM (titrated, usually from 92.2 µM), for the others: top-dose activity change, negative = less growth, actives largely listed as inhibitors; active = well fitted falling curve with a large enough effect; also: potency is read from the fitted curve at half-maximal effect; % is scaled to controls: 0 for no effect and ±100 for the full control effect; nearly all actives have a fitted effect of over 50% in size
#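 Fission yeast RE007 carrying one integrated HIV-1 vpr copy, seeded at OD 0.01 in PMG+AL medium with 23 nL pinned compound. Grown 24 h at 30 degrees; viability read by BacTiter-Glo luminescence after 5 min.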
# Giardia FBPA inh = qHTS Assay for Inhibitors of Fructose-1,6-bisphosphate Aldolase from Giardia Lamblia; A8B2U2; Potency, µM (series often up to 59.6 µM), inactives show at the highest dose activity, negative = inhibition, usual class: inhibitors; 290,000 compounds, 0.71% hits; purified Giardia FBPA; also: potency is read from the fitted curve at half-maximal effect; % is scaled to controls: 0 for no effect and ±100 for the full control effect; nearly all actives have a fitted effect of over 55% in size
# Target sequence (A8B2U2 whole entry, looked up): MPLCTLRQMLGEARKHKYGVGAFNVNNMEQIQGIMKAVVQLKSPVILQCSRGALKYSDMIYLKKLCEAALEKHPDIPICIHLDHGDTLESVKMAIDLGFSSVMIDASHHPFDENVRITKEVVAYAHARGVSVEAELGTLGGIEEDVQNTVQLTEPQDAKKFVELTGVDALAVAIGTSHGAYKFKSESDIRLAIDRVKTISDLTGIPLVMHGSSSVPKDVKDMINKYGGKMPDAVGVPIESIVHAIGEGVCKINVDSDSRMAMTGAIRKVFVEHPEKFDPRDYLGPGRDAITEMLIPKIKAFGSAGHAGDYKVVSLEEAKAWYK
#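 40 nM FBPA preincubated 10 min at RT with compound (up to 57.5 uM final), then substrate plus GAPDH/TPI/NAD/arsenate coupling and diaphorase/resazurin added. Fluorescence read after 20 min at RT, 525/598 nm.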
# CHX counter = Cycloheximide Counterscreen for Small Molecule Inhibitors of Shiga Toxin | cell reporter, cycloheximide protein synthesis inhibition counterscreen | max response, % | 300,000 compounds, 12% hits | AID 2314, 2010; in the data active = max response mostly above about 13%, no sharp cut-off; inactive = mostly below about 14%; also: read at 38.3 µM for the half of the compounds with a filed dose; 0% is about no effect
# Active calls of the source: *; ? = inconclusive; nt = no result given; [ ] = dose if it differs, or a comment. Unless noted, calls follow the shape of the dose curve; as a rule, active = well fitted curve in the direction sought with a large enough effect; inconclusive = small, poorly fitted or top-dose-only effect, or another doubt; inactive = no such curve, though single readings can be large; an effect the other way counts as inactive or inconclusive.
SMILES,Shiga inhibitor,Tb PYK inh,LmPK inh,RE007 growth inh,Giardia FBPA inh,CHX counter
Cc1ccc(NC(=O)CN2C(=O)c3ccccc3C2=O)c(C)c1,13,-3%,-2%,3%,7%,-3
NC(=O)[C@H]1CCCN1C(=O)[C@H](Cc1cnc[nH]1)NC(=O)[C@@H]1CCC(=O)N1,-5,nt,nt,nt,4%,-7
O=C(NCCC(c1ccccc1)c1ccco1)c1cccs1 (configuration not stated),118*,-1%,7%,10%,-16%,38*
O=C(/C=C\Nc1ccc(Cl)cn1)c1ccc(Br)cc1,36,-4%,0%,1%,3%,14
O=C(CSCc1ccccn1)Nc1ccccc1,38*,0%,-6%,3%,-9%,22*
O=C(Nc1c(C(=O)Nc2ccc(F)cc2)oc2ccccc12)c1ccccc1F,nt,2%,nt,nt,nt,nt
Cc1cccc(CSC2=NN3CCCC(=O)N=C3S2)c1,56*,0%,-5%,?,3%,43*
CCn1nc(-c2ccccc2)c(-c2ccccc2)c(C(=O)Nc2nc(C)c(C(C)=O)s2)c1=O,nt,0%,nt,nt,nt,nt
COc1ccccc1NC(=O)CN1CCN(CC(=O)Nc2ccc(F)cc2F)CC1,92*,9%,0%,4%,5%,32*
Cc1ccc(C(=O)CCC(=O)Nc2ccccc2C)c(C)c1,12,-5%,-8%,41%,4%,29*
COc1ccc(/C=N/c2oc(-c3ccccc3)cc2C#N)cc1,28,-2%,2%,?,-8%,16*
CCCS(=O)(=O)c1nc(S(=O)(=O)c2ccc(C)cc2)c(NCC(C)C)s1,nt,6%,nt,nt,nt,nt
COc1ccc(/C=C/C(=O)Nc2cccc(F)c2)cc1,nt,-17%,nt,nt,nt,nt
O=C(COc1cc(Cl)c(Cl)cc1Cl)Nc1ccncc1,1,2%,-5%,-15%,2%,1
COc1ccc(C(=O)NC(=O)Nc2ncccc2C)cc1,88*,0%,4%,17%,2%,40*
CCOC(=O)c1ccc(N2C(=O)CC(C)(CC)CC2=O)cc1,-6,4%,1%,-3%,0%,-4
COc1ccc(C(=O)Nc2cccc(N(C)S(C)(=O)=O)c2)cc1OC,60*,-7%,-27%,5%,-2%,26*
CCOC(=O)C(=O)N/N=C(/c1ccccc1)c1ccc(OC)cc1,29,4%,3%,-10%,-3%,7
CSCCOC(=O)COc1ccc(/C=N/NC(=O)c2nn(C)cc2Cl)cc1,59*,-7%,-3%,-16%,-1%,28*
CS(=O)(=O)c1ccc2nc(NC(=O)CC3CCCC3)sc2c1,53*,-5%,1%,1%,-5%,24*
CCOCCn1ccc2c(OCC(=O)NCc3ccc(F)cc3)cccc2c1=O,nt,-2%,nt,nt,nt,nt
COC(=O)C1=C(O)/C(=C\c2cc(C)n(-c3ccccc3C)c2C)N=C1C,-7,17%,4%,-4%,7.1µM*,1
COc1cc(CNc2nc3ccccc3[nH]2)cc(OC)c1OC,13,-1%,-2%,-21%,0%,-2
COc1ccc(CNC(=O)CN2C(=O)CC(c3ccc(C)c(C)c3)=Nc3ccccc32)cc1,nt,1%,nt,nt,nt,nt
CCOc1ccc(CNC(=O)c2ccc(NC(=O)c3nsc4ccccc34)cc2)cc1,nt,5%,nt,nt,nt,nt
SMILES,Shiga inhibitor,Tb PYK inh,LmPK inh,RE007 growth inh,Giardia FBPA inh,CHX counter
COc1cccc(C(=O)C(=O)c2cccc(OC)c2OC)c1OC,nt,-1%,nt,-2%,nt,nt
CCOC(=O)C(CS)NCCN[C@@H](CS)C(=O)OCC (some centres not stated),nt,-5%,nt,nt,nt,nt
O=C(O)CSc1cnc2ccccc2n1,-2,11%,-1%,5%,4%,13
O=c1c2ccccc2nnn1Cc1ccccc1,30,-10%,2%,-6%,7%,-2
Cc1ccc(NC(=O)C2C(=O)N(C)c3ccccc32)cc1 (configuration not stated),42,-5%,5%,-2%,-28%,19*
O=C(NCCc1ccccc1)c1cc2sccc2n1Cc1ccccc1,19,-3%,0%,-1%,nt,15
Cc1cccc(NC(=O)Cn2c(O)c(N=NC(=O)c3ccccc3O)c3ccccc32)c1,-6,2%,-3%,-7%,-13%,1
CS(=O)(=O)N(Cc1ccccc1)c1ccc(C(=O)Nc2ccc(C(N)=O)cc2)cc1,-8,-1%,2%,12%,0%,1
CCn1c(=O)n(-c2ccc3c(c2)OCO3)c2nc(-c3ccc(C(C)C)cc3)nc(C(N)=O)c21,nt,6%,nt,nt,nt,nt
Cc1ccccc1C(=O)NC(=S)Nc1sc2c(c1C#N)CCCC2,2,4%,4%,-6%,-13%,11
CC1CC(C)CN(C(=S)Nc2ccc(SC(F)F)cc2)C1 (configuration not stated),-11,4%,2%,-24%,-1%,-3
Cc1ccc(C)c(NC(=O)C(=O)NCCc2csc(-c3cccc(F)c3)n2)c1,nt,-3%,nt,nt,nt,nt
CC(C)(C)c1nnc(NC(=O)c2cccnc2Cl)s1,5,0%,2%,-1%,-7%,13
O=C(O)c1ccc(/C=C(\c2nc3ccccc3[nH]2)c2nc3ccccc3s2)cc1,40*,3%,0%,-9%,?,30*
O=C1CS(=O)(=O)C2(C(=O)N(Cc3ccccc3Cl)c3ccccc32)N1c1ccc(F)cc1 (configuration not stated),nt,-4%,nt,nt,nt,nt
O=C(Nc1ccc(N2CCCC2)cc1)c1ccc(Br)cc1,19,4%,3%,-5%,-1%,12*
CCNS(=O)(=O)c1ccc2nc(NC(=O)c3cccnc3)sc2c1,84*,-1%,-4%,-1%,4%,33*
COc1cccc(NC(=O)C(=O)N/N=C(\C)CC(=O)Nc2ccc(NC(C)=O)cc2)c1,84*,1%,-5%,15%,4%,32*
COC(=O)c1c(C)nc(C)c(C(=O)OC)c1-c1ccccc1[N+](=O)[O-],1,nt,nt,nt,4%,-6
Cc1ccc(OC(=O)c2oc3ccc(F)cc3c2C)c(C)c1,46,-9%,-5%,-2%,nt,35*
COC(=O)c1ccc(NC(=S)NC2CCCCC2)cc1,41*,-1%,0%,-7%,0%,23
